RE007 growth inh = less growth of the S. pombe RE007 Vpr strain; Potency, µM (titrated, usually from 92.2 µM), without a hit: at the top dose activity change, negative = less growth, usual class: inhibitors; S. pombe RE007 Vpr strain, BacTiter-Glo ATP luminescence, 24 h; actives 0.21% (n = 360,000); active = well fitted falling curve with a large enough effect; inconclusive = small, poorly fitted or top-dose-only effect; inactive = no such curve, though single readings can be large or run the other way; also: nearly all actives have a fitted effect of over 50% in size
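Fission yeast strain RE007, carrying one chromosomally integrated HIV-1 vpr copy, was seeded at OD 0.01 in PMG+AL medium with 23 nL pinned compound. After 24 h at 30 °C and 99% humidity, viability was read by BacTiter-Glo luminescence.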
FBPA Giardia inh = blocks Giardia fructose-bisphosphate aldolase activity. purified Giardia FBPA. A8B2U2. AID 2451. actives 0.71% (n = 290,000). Potency, µM (series often up to 59.6 µM), for the others: top-dose activity, negative = inhibition, usual class: inhibitors; also: nearly all actives have a fitted effect of over 55% in size
Target sequence (A8B2U2 whole entry, looked up): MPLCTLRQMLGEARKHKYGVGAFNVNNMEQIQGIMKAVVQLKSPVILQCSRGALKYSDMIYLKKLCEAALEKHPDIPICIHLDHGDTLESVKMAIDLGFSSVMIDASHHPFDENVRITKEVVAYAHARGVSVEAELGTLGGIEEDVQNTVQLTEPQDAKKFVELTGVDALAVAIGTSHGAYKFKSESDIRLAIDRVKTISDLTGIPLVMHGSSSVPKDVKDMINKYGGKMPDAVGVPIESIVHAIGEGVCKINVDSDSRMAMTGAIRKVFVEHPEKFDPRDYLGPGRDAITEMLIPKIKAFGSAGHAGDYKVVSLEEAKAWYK
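Giardia FBPA (40 nM reagent) was preincubated 10 min at RT with compound (up to 57.5 uM final), then substrate plus GAPDH/TPI/NAD/arsenate coupling system with diaphorase/resazurin was added; resorufin fluorescence (525/598 nm) was read after 20 min.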
AmpC inh no detg = inhibitors of E. coli AmpC beta-lactamase without detergent. P00811. AmpC nitrocefin hydrolysis, absorbance 480 nm, 0.0001% Triton. Potency, µM (series often up to 57.1 µM), for the others: at the highest dose activity change, negative = inhibition, actives largely listed as inhibitors. actives 0.52% (n = 330,000);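 also: plate controls were no compound for no effect and no enzyme for full effect; nearly all actives have a fitted effect of over 20% in size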
Target sequence (P00811 whole entry, looked up): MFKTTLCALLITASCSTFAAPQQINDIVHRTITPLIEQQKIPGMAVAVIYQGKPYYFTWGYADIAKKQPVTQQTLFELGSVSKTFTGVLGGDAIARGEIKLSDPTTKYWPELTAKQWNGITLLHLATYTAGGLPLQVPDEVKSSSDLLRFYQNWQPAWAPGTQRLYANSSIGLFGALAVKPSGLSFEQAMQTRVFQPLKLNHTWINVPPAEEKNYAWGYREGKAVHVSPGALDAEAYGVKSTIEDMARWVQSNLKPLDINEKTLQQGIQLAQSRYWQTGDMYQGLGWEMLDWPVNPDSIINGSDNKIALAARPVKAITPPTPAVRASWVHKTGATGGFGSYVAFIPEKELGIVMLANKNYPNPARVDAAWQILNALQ
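AmpC (5.3 nM in the dispensed reagent) in 20 mM phosphate pH 7.0 with 0.01% (detergent screen) or 0.0001% Triton X-100 was preincubated with compounds for 15 min at room temperature. Nitrocefin was then added from an 800 uM solution, and hydrolysis was followed at 480 nm.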
Sm TGR inh = inhibitors of Schistosoma mansoni thioredoxin glutathione reductase. Q962Y6. purified TGR, DTNB reduction, TNB absorbance 405 nm. Potency, µM (series often up to 114 µM), for inactives: at the highest dose activity change, negative = inhibition, most hits filed as inhibitors. actives 3% (n = 360,000). AID 485364; also: nearly all actives have a fitted effect of over 60% in size
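TGR 20 nM + NADPH 100 uM (dispensed conc.), cpd preinc 15 min RT; start with NADPH (500 uM addition) then DTNB (15 mM addition). Kinetic TNB absorbance, 405 nm filter. Four-parameter Hill fit across titration.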
AmpC inh detg = AmpC beta-lactamase inhibition with detergent present; AmpC hydrolysis of nitrocefin, absorbance 480 nm, 0.01% Triton; AID 485294; P00811; actives 0.041% (n = 370,000); Potency, µM (titrated, usually from 114 µM), for the others: top-dose activity change, negative = inhibition, most hits filed as inhibitors;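 also: 0% = no-compound wells and -100% = no-enzyme wells; nearly all actives have a fitted effect of over 25% in size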
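20 mM phosphate pH 7.0 + 0.01% (detergent screen) or 0.0001% Triton X-100; 5.3 nM AmpC reagent; cpd preinc 15 min RT; nitrocefin (800 uM stock) to start; A480 q20 s × 4 min; Activity was normalised to no-enzyme and no-compound control wells.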
* = called active by the depositor; ? = inconclusive; / = not tested or not shown; ! = not active in a repeat; [ ] = dose if it differs, or a comment. Hits are enriched below; roughly 3.4% of the tested compounds scored in any of these assays. Unless noted, calls follow the shape of the dose curve; as a rule, active = well fitted curve in the direction sought with a large enough effect; inconclusive = small, poorly fitted or top-dose-only effect, or another doubt; inactive = no such curve, though single readings can be large; an effect the other way counts as inactive or inconclusive. Unless noted, % is scaled to controls: 0 for no effect and ±100 for the full control effect; potency is read from the fitted curve at half-maximal effect.

SMILES	RE007 growth inh	FBPA Giardia inh	AmpC inh no detg	Sm TGR inh	AmpC inh detg
COc1ccc(C2=Nc3cccc4cccc(c34)N2)cc1	-17.4%	0.7%	-36.3%	50.1µM*	2.5%
O=c1[nH]c(Nc2ccccc2)cc2ccccc12	?	0.2%	-19.3%	15.8µM*	-15.3%
Cc1ccc(C(=O)Nc2ccc3c(c2)OCCO3)cc1	79.5%	-1.7%	-5.4%	8.5%	-7.3%
Cc1ccc(/C(O)=C2/C(=O)C(=O)N(CCN3CCOCC3)C2c2ccccn2)cc1 (stereo not given)	5.5%	?	-2.2%	25.1µM*	2.8%
CCOc1ccc2noc3c2c1C(=O)c1ccccc1-3	23.8%	?	-18.6%	?	-0.7%
O=C(c1cc2ccccc2oc1=O)N(Cc1ccco1)C1CCS(=O)(=O)C1 (stereo not given)	-10.5%	-5.7%	-15.9%	15.8µM*	-25.5%
CC(C)Cn1c2c(c(O)c(C(=O)Nc3ncccc3O)c1=O)CCCC2	-17.8%	7.92µM*	-3.5%	?	-15.4%
O=C(O)c1ccc2c(c1)[C@@H]1C=CC[C@@H]1[C@H](c1ccccn1)N2	-8.7%	/	/	/	/
COc1ccc(OC)c(NC(=O)[C@@]2(CC(=O)O)CC(/C=C/c3ccccc3)=NO2)c1	-13.0%	-7.1%	-35.1%	?	-2.4%
O=C1c2ccccc2-c2onc3ccc(NCc4ccco4)c1c23	28.2µM*	?	?	11.2µM*	-15.4%
CC(C)(C)NS(=O)(=O)c1ccc(CCC(=O)NCc2ccccn2)cc1	-7.5%	13.7%	0.8%	-4.2%	2.9%
CCN1C(=O)[C@@H]2[C@@H](c3ccc(-c4ccc(F)cc4)c(OC)c3)N3CCCC[C@@]3(C(=O)OC)[C@@H]2C1=O	6.6%	/	67.4%	28.2µM*	-2.0%
O=C1/C(=C\Nc2ccc(OC(F)(F)F)cc2)CCN1c1ncccn1	7.9%	-10.0%	-12.4%	?	-2.1%
CCCCCCCCCCCCCCCC[n+]1ccccc1	15.8µM*!	8.3%	/	/	/
CC(=O)c1ccc(S(=O)(=O)N(CC(=O)NC2CC2)Cc2ccc(F)cc2)cc1	-9.9%	/	-12.1%	-0.5%	?
COc1ccccc1N1CCN(CC(=O)c2ccc3ccn(C(C)=O)c3c2)CC1	-0.9%	-12.8%	-8.7%	25.1µM*	-8.3%
O=C(Oc1cccnc1)c1ccc(Cl)c(Cl)c1	31.6µM*	3.9%	-2.3%	-11.6%	-0.8%
CN(C)c1ccc(N=Cc2ccco2)cc1	?	2.81µM*	30.8%	31.6µM*	-5.0%
CCOC(=O)Nc1ccc(C)cc1NC(=O)OCC	-23.2%	-1.4%	-23.3%	-2.2%	-14.4%
Cc1cccn2c(NC(=O)c3ccccc3F)c(-c3ccccc3)nc12	-11.5%	4.2%	-16.3%	2.6%	1.2%
COc1ccccc1N1CCN(CCCC(=O)c2ccc(F)cc2)CC1	9.3%[18.4 µM]	6.7%	2.7%	-1.3%	-7.4%
COc1ccc2[nH]c(C)c(C(=O)CN3CC(C)OC(C)C3)c2c1 (stereo not given)	0.4%	-8.7%	-28.7%	-9.9%	1.3%
CCOC(=O)N1CCC2(CC1)C(C#N)=C(N)Oc1n[nH]c(CSc3ccc(C)cc3)c12	25.3%	5.2%	0.5%	-1.3%	3.7%
Cc1cc(/C=C2\C(=O)NC(=O)N(c3ccc(Br)cc3)C2=O)c(C)n1-c1cc(C(=O)O)cc(C(=O)O)c1	/	-0.8%	-35.3%	8.91µM*	-7.4%
Nc1ccc2c(c1)C/C(=C/c1ccco1)C2=O	?	-21.3%	-31.9%	15.8µM*	-7.5%
SMILES	RE007 growth inh	FBPA Giardia inh	AmpC inh no detg	Sm TGR inh	AmpC inh detg
Cc1cc(NC(=O)c2coc(=O)c(Br)c2)ccc1C(C)C	-17.0%	-13.4%	15.8µM*	-0.6%	7.6%
Cc1nn(C)c(=O)n1-c1ccc(OCc2ccccc2)cc1	-9.7%	7.4%	4.6%	-7.9%	-1.4%
O=C(NC1(C(F)(F)F)NC(=O)N(CC2CCCCC2)C1=O)c1ccco1 (stereo not given)	3.5%	-0.1%	-1.6%	79.4µM*	?
COc1cc(-c2nc(CN(C)C(C)c3ccncn3)c(C)o2)ccc1F (stereo not given)	-13.2%	0.2%	21.7%	31.6µM*	-1.4%
CCOC(=O)c1c(N)n(Cc2ccco2)c2nc3ccccc3nc12	-4.1%	-15.4%	1.2%	44.7µM*	?
O=[N+]([O-])c1cc(C(F)(F)F)cc([N+](=O)[O-])c1NCc1cccnc1	-6.1%	0.1%	-4.4%	9.9%	-0.2%
O=C(c1noc2c1CSc1ccccc1-2)N1CCN(c2ccc(Cl)cc2)CC1	-10.4%	-1.3%	-19.1%	-10.3%	-6.8%
O=C(CN1C(=O)C2C3C=CC(C3)C2C1=O)NCCN1CCCc2ccccc21 (stereo not given)	-18.6%	-15.5%	10.8%	50.1µM*	?
CCN(CC)C(=O)CSC1=N/C(=C/c2ccco2)C(=O)N1c1ccc(OC)c(Cl)c1	-31.8%	-15.6%	16.7%	?	7.4%
COc1cccc(NC(=O)C2CCN(S(=O)(=O)c3ccc4c(c3)NC(=O)CO4)CC2)c1	13.6%	/	-42.8%	-7.8%	-2.3%
COc1ccc2c(=O)c3c(=O)n(Cc4ccco4)c(-c4ccc(C)cc4)nc3oc2c1	1.0%	8.0%	0.0%	31.6µM*	-3.4%
O=C(CC1C(=O)N(c2ccccc2)C(=O)N1Cc1ccco1)Nc1ccccc1 (stereo not given)	1.6%	0.4%	-25.4%	?	-5.0%
COc1ccc(C(=O)c2nc3ccccc3n2C(C)C)cc1	0.2%	-21.7%	50.5%	31.6µM*	0.5%
O=C(/C=C1\C(=O)Nc2ccccc21)/C=C1\C(=O)Nc2ccccc21	-6.3%	-18.9%	-36.4%	12.6µM*	-11.3%
Cc1[nH]c2ccccc2c1C(=O)CN1CCC(C)CC1	8.4%	-7.0%	-9.6%	?	0.7%
COc1cc(/C=C2\CCCc3c2nc2ccccc2c3C(=O)O)cc(OC)c1O	-3.6%	?	-16.7%	20µM*	-7.8%
O=C1CS/C(=N/N=C/c2ccco2)N1Cc1ccc(F)cc1	-4.3%	-4.9%	-32.8%	25.1µM*	2.3%
COc1ccc(/C=C2\CCCc3c2nc2ccccc2c3C(=O)O)cc1OC	/	7.92µM*	-31.0%	20µM*	4.0%
Cc1ccc(O)c(NC(=O)c2noc(C(C)C)c2[N+](=O)[O-])c1	0.2%	-2.9%	-30.7%	35.5µM*	-2.0%
CC1(C)Cc2ccccc2C(Nn2cnnc2)=N1	-0.3%	0.2%	-16.3%	-0.1%[11.4 µM]	-12.8%
CCOc1ccccc1Oc1c(C)oc2cc(OC(=O)c3ccco3)ccc2c1=O	-2.2%	-0.8%	-22.3%	35.5µM*	-0.5%
Cc1ccc(CNC(=O)COC(=O)c2ccc(S(=O)(=O)N3CCCC3)cc2)cc1	14.7%	3.0%	-1.2%	-6.1%	-1.8%
